Records with an inconclusive call do not appear. A call without a number means that no potency is given here. Calls of active or inactive are those of the source. Calls follow the shape of the full dose curve.
Test: qHTS assay to identify small molecule agonists of the progesterone receptor (PR) signaling pathway - cell viability counter screen (AID 1346799); also: nearly all actives have a fitted effect of over 45% in size
Details: PR-UAS-bla HEK293T viability, CellTiter-Glo luminescence, 16 h; series mostly up to 92.4 µM
Summary of the method: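 Using the same plates as the PR reporter screen, HEK293T PR-UAS-bla cells received compounds for 16 hr at 37C and were then lysed with CellTiter-Glo; luminescence was read 30 min later at room temperature.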
In the case of `Cc1nc2ccccn2c(=O)c1CCN1CCC(C(=O)c2ccc(F)cc2)CC1`, the Potency is reported as “inactive”.
In the case of `CCCCC(=O)O[C@]1(C(=O)CO)[C@@H](C)C[C@H]2[C@@H]3CCC4=CC(=O)C=C[C@]4(C)[C@@]3(F)[C@@H](O)C[C@@]21C`, the Potency is reported as “inactive”.
With `O=C(CCCN1CCN(c2ccc(F)cc2)CC1)NC1c2ccccc2CSc2ccccc21` (stereo unspecified) the Potency was “inactive”.
In the case of `C=CCOC(=O)/C=C\C(=O)OCC=C`, the Potency is reported as “inactive”.
For `O=C(CS)OCCOC(=O)CS`, the Potency was “inactive”.
For `Cc1oc(C)c(C(=O)Nc2ccccc2)c1C`, the Potency was “inactive”.
In the case of `CCCCCCCCSCCO`, the Potency is reported as “inactive”.
For `O=C(CCCCCCC(=O)Nc1ccccc1)NO`, the Potency was “inactive”.
In the case of `CCCCCCCCCCCC(=O)[O][Sn]([CH2]CCC)([CH2]CCC)[O]C(=O)CCCCCCCCCCC`, the Potency is reported as “inactive”.
With `NC(=O)Nc1ccc(Cl)c(Cl)c1` the Potency was “inactive”.
For `CC(=O)Oc1ccc(C(=C2CCCCC2)c2ccc(OC(C)=O)cc2)cc1`, the Potency was “inactive”.
For `CN(C)CCOC1=Cc2ccccc2Sc2ccc(Cl)cc21`, the Potency was “inactive”.
With `CCCCC/C(=C\c1ccccc1)CO` the Potency was “inactive”.
For `OC(CCCN1CCCCC1)(c1ccccc1)c1ccccc1`, the Potency was “inactive”.
In the case of `CCCOc1ccc(S(=O)(=O)N2CCN(CC)CC2)cc1-c1nc2c(CC)n(Cc3ccccn3)nc2c(=O)[nH]1`, the Potency is reported as “inactive”.
With `CC1CC(=O)NN=C1c1ccc(NCC(C)(C)NCC(O)COc2cc(Cl)ccc2C#N)cc1` (stereo unspecified) the Potency was “inactive”.
In the case of `CNC(=S)NC`, the Potency is reported as 7.7 µM (active).
With `COc1cc2c(N3CCN(C(=O)Nc4ccc(OC(C)C)cc4)CC3)ncnc2cc1OCCCN1CCCCC1` the Potency was “inactive”.
In the case of `CCCCCCCC/C=C\CCCCCCCC(=O)OC(CO)CO`, the Potency is reported as “inactive”.
For `O=C(CCCN1CCC(O)(c2ccc(Br)cc2)CC1)c1ccc(F)cc1`, the Potency was “inactive”.
For `CCc1c2c(nc3ccc(OC(=O)N4CCC(N5CCCCC5)CC4)cc13)-c1cc3c(c(=O)n1C2)COC(=O)[C@]3(O)CC`, the Potency was “inactive”.
Potency is read from the fitted curve at half-maximal effect.
